VP16 counter: VP16 counterscreen qHTS for inhibitors of ROR gamma transcriptional activity | Drosophila S2 Gal4-VP16 UAS-luciferase, luminescence, 20 h | Potency, µM (series often up to 53.6 µM), for inactives: at the highest dose activity, negative = inhibition, most hits filed as inhibitors | 3.5% of 310,000 active | AID 2546, 2010;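 note: Gal4-VP16 expression switched on by copper sulfate through the metallothionein promoter; potency is the fitted concentration of half-maximal effect; % is set by controls: 0 for no effect and ±100 for the full control effect; nearly all actives have a fitted effect of over 50% in size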
MCF10A rereplic: A quantitative high throughput screen for small molecules that induce DNA re-replication in MCF 10a normal breast cells | 2.9% of 350,000 active | MCF 10A DNA re-replication, Hoechst nuclear intensity, 48 h | Potency, µM (series often up to 46.1 µM), without a hit: at the top dose activity, positive = re-replication, hits mostly activators | AID 624296, 2012; note: potency is the fitted concentration of half-maximal effect; % of control where 0% means no effect; nearly all actives have a fitted effect of over 50% in size
SW480 rereplic: A quantitative high throughput screen for small molecules that induce DNA re-replication in SW480 colon adenocarcinoma cells. SW480 DNA re-replication, Hoechst DNA content imaging, 48 h. Potency, µM (highest dose often 46.1 µM), without a hit: top-dose re-replication activation, usual class: activators. 1.8% of 340,000 active; note: potency is the fitted concentration of half-maximal effect; % of control where 0% means no effect; nearly all actives have a fitted effect of over 55% in size
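Image-based DNA-content assay: after two days of treatment, nuclei were labelled with the DNA dye Hoechst and imaged, and hits were compounds raising the count of nuclei showing high fluorescence intensity.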
RORg inh: qHTS for inhibitors of ROR gamma transcriptional activity; 5.4% of 310,000 active; AID 2551, 2010; Drosophila S2 Gal4-RORgamma UAS-luciferase reporter, 20 h; Nuclear receptor ROR-gamma (Mus musculus), P51450; Potency, µM (highest dose often 53.6 µM), inactives show at the top dose activity change, negative = inhibition, most hits filed as inhibitors; note: potency is the fitted concentration of half-maximal effect; % is set by controls: 0 for no effect and ±100 for the full control effect; nearly all actives have a fitted effect of over 60% in size
Target sequence (P51450 whole entry, looked up, the tested form may be a part): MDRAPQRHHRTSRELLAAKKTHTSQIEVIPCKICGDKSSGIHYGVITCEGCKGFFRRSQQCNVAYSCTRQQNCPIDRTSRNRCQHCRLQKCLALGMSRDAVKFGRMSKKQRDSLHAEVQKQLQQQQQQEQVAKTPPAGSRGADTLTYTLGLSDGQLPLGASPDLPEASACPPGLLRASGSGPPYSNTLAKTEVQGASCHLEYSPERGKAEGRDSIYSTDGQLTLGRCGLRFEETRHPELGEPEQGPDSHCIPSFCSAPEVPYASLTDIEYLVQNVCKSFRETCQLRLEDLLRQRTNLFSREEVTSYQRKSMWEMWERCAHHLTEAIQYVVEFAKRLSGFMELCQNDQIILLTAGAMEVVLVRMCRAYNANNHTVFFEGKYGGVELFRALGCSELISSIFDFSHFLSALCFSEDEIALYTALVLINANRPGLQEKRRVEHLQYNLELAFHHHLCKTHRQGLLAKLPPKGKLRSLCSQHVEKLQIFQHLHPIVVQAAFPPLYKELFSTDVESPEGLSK
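Stably transfected Drosophila Schneider cells are the test system, with ROR gamma fused to Gal4 and luciferase under UAS control; luminescence is read after 20 hr of 700 uM copper sulfate induction at ambient temperature.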
IL1B secr inh: qHTS for Inhibitors of Inflammasome Signaling: IL-1-beta AlphaLISA Primary Screen | THP-1 LPS/ATP IL-1B secretion, AlphaLISA, 16 h; active compounds read low | activity change, % at 57.5 µM | AID 743279, 2014 | 4.7% of 360,000 active; in the data active = activity change below about -50%; inconclusive = mostly about -30% to -49%; note: % is set by controls: 0 for no effect and ±100 for the full control effect
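THP-1 cells pretreated 1 hr with compounds (up to 57.5 uM final), then stimulated with LPS (250 ng/mL final) plus ATP (1.25 mM final); secreted IL-1B measured by AlphaLISA after 16 hr, decreased signal indicating inhibition.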
Active calls of the source: *; ? = inconclusive; · = no result shown; ! = not confirmed by another sample; [ ] = dose if it differs, or a comment. A selection: hits, their analogues and other compounds. The true share with any hit is near 11%. Unless noted, calls come from the whole dose curve; as a rule, active = well fitted curve in the direction sought with a large enough effect; inconclusive = small, poorly fitted or top-dose-only effect, or another doubt; inactive = no such curve, though single readings can be large; an effect the other way counts as inactive or inconclusive.

SMILES	VP16 counter	MCF10A rereplic	SW480 rereplic	RORg inh	IL1B secr inh
c1ccc(CSc2nc3ncncc3[nH]2)cc1	-3%	2%	-11%	-2%	-6
COC1=C(Nc2ccc(O)cc2)C(=O)c2ccccc2C1=O	-26%	?	?	-33%	-64*
CCc1ccccc1NC(=O)CNC(=O)CNC(=O)c1cccs1	·	0%	-6%	·	-2
CCc1ccc(-c2cc(C(F)(F)F)n3nc(C(=O)Nc4cnn(Cc5ccccc5C)c4)cc3n2)s1	-3%	?	23%	-4%	10
O=C(COc1ccc(S(=O)(=O)N2CCOCC2)cc1Cl)NCCCn1ccnc1	-2%	?	7.3µM*	-10%	0
Cc1cccc(CN2CCN(C(=S)Nc3ccccc3)CC2)c1	?	-6%	-35%	4µM*	-5
CCOC(=O)c1cnc2ccc(OC)cc2c1NCCc1ccc(OC)c(OC)c1	-8%	8%	-1%	-3%	-90*
CCN1C(=O)[C@H]2[C@H]3[C@H](O)[C@H](O)C/C(=N/OC[C@@H](C)[C@H](OCc4ccccc4)C(C)C)[C@@H]3CC[C@@H]2C1=O	-7%[10 µM]	·	·	-20%[10 µM]	·
CC(=O)NCc1nc2ccccc2n1Cc1ccccc1C	4%	-2%	-2%	-11%	16
Cc1cc(/C=C2/SC(=O)NC2=O)c(C)n1-c1ccc(N2CCOCC2)cc1	-5%	6%	-91%	31%	4
CC(C)C(=O)NCCCc1ccccc1	-6%	-4%	-6%	1%	-5
COc1cccc(NC(=O)CN(C)C(=O)CNC(=O)c2ccc3ccccc3c2)c1	·	-1%	-4%	·	-100*
CN1CCN(c2nc(-c3ccccc3)ncc2S(=O)(=O)c2ccccc2)CC1	14%[10 µM]	-1%	0%	-29%	-52*
COc1ccc(-c2nnc(Sc3nc4ccccc4o3)c3ccccc23)cc1	1%	0%	7%	17%	-101*
CN(C(=O)c1ccc(NC(=O)Cc2ccc(NC(=O)C3CCN(C(=O)C4CCCCC4)CC3)cc2)cc1)C1CC1	·	-5%	-8%	·	-61*
CCOC(=O)CSc1nc(-c2ccc(OC)cc2)ns1	-26%	3%	1%	10µM*	11
Cc1ccc(C(=O)N/C(=C\c2ccc(-c3cc(Cl)ccc3Cl)o2)C(=O)NCc2cccnc2)cc1	-1%	4%	6%	?	-60*
Cc1ccc(C)c(NNC(N)=S)c1	18µM*	-2%	5%	?	-9
Cc1nc(SCc2ccccc2)nc2c1CCC2	-4%[10 µM]	16%	5%	38%	28
Cc1ccc(/C=C/C(=O)NC(=S)N2CCN(C)CC2)cc1	13µM*	14%	-43%	14µM*	16
O=C(COC(=O)c1c[nH]c2ccccc12)Nc1cccc(F)c1	·	5%	14%	·	-69*
COC(=O)c1ccc(COc2ccccc2/C=C(\C#N)C(=O)Nc2ccc(C)cc2)cc1	-23%	?	16%	4%[10 µM]	12
Cc1ccc(NC(=S)NC(=O)c2ccc(F)cc2)cc1S(=O)(=O)Nc1cccc(Cl)c1	-2%	2.6µM*	3.7µM*	-20%	?
Cc1noc(C)c1CSc1ccccc1C(=O)N(C)CC(=O)Nc1cccc(F)c1	·	-43%	-92%	·	-1
CC(C)(C)S(=O)N1Cc2cc(C(=O)NCc3ccc4c(c3)OCO4)nc(-c3cccc(-c4ccccc4)c3)c2[C@@H]1CCO (some centres undefined)	·	·	·	·	-28
SMILES	VP16 counter	MCF10A rereplic	SW480 rereplic	RORg inh	IL1B secr inh
COc1ccc(-c2onc(C)c2-c2ccccc2)c(O)c1	1%	?	?	2%	-1
O=c1cc(O)c2sc(Nc3ccc(F)cc3)nc2[nH]1	-9%	16µM*	?	43%	-14
O=C1c2ccccc2CN1CCNC(=S)NC1CCCCC1	-25%	0%	1%	18µM*	-1
CCn1c(=O)cc(SCC(=O)N2CCN(C(=O)c3ccco3)CC2)c2ccccc21	13%	?	-7%	-30%	-52*
Cc1ccc(C(=O)NC(=S)N(C)Cc2ccccc2)cc1	·	0%	-31%	·	-30
O=C(NCc1cc(Cl)cc(Cl)c1)c1ccc2nc([C@H]3C[C@H](O)[C@@H](CO)O3)[nH]c2c1	·	·	·	·	-2
O=C(NCc1cccnc1)c1cccc(S(=O)(=O)Nc2ccc(F)cc2)c1	·	9%	7%	·	12
CCOCCCn1c(C)nc2c[n+](CC(=O)c3ccc4ccccc4c3)cc(Br)c21	-6%	-1%	-18%	3%	-58*
Cc1ccc(S(=O)(=O)Nc2ccc(Nc3nccn4c(-c5ccc6ccccc6c5)cnc34)cc2)cc1	·	·	·	·	-7
CCCCN(C=O)c1c(CC)nc2ccc(C(=O)Nc3cc(-c4ccccc4)ccc3OC)cn12	·	·	·	·	-70*
CN(C)S(=O)(=O)c1cccc(NC(=S)Nc2ccc3cn[nH]c3c2)c1	-13%	-1%	-4%	6%	?
COc1ccc(OC)c(CN2CCN(CCc3ccccc3)C(CCO)C2)c1 (centres undefined)	-3%	1%	-13%	-5%	-11
Cc1[nH]c2ccc(C(=O)OC(C)C(=O)NCc3ccccc3)cc2c1C (centres undefined)	·	15µM*	?	·	-56*
COC(=O)[C@H]1[C@H]2C[C@@H]3c4[nH]c5cc(OC)ccc5c4CCN3C[C@H]2C[C@@H](OC(=O)c2cc(OC)c(OC)c(OC)c2)[C@@H]1OC	3%	30µM*!	?	-26%	-29
O=C(Nc1ccncc1)c1cc(-c2ccccn2)nc2ccccc12	-18%	?	0%	1%	53
CCC1=NN(C(=O)COc2ccccc2)C(O)(c2ccncc2)C1 (centres undefined)	-19%	2%	6.5µM*	19%	-17
Fc1ccc(COc2ccc(Cl)cc2/C=N/Nc2nc(N3CCCC3)nc(N3CCCC3)n2)cc1	5%	4%	6%	?	-21
COCC(C)NC(=O)c1cc2c(ccc3ccccc32)oc1=O (centres undefined)	-17%	-6%	-6%	2%	24
CCCN1/C(=C(\C#N)C2=NS(=O)(=O)c3ccccc32)N(C)c2ccccc21	·	-2%	-15%	·	-7
CCO[C@H]1OC(C(=O)O)=C[C@@H](c2coc3ccccc3c2=O)[C@@H]1CCCO	·	-1%	-48%	·	9
c1ccc(CSc2nnc(-c3ccccc3)c(-c3ccccc3)n2)cc1	·	8.2µM*	?	·	-18
CN1Cc2c(N3CCOCC3)nc3sc(C#N)c(N)c3c2CC1(C)C	-3%	12%	-11%	13%	-23
CCn1cc(C(=O)O)c(=O)c2cnc(N3CCN(C(=S)NC(=O)c4ccc(Br)cc4)CC3)nc21	-10%	-3%	-19%	0.56µM*	?
O=C(NCc1ccc(F)cc1)C(=O)Nc1nc(C23CC4CC(CC(C4)C2)C3)cs1	4µM*	18µM*	?	5.6µM*	-2
Cc1ccnc(NC(=O)CCCOc2cc(=O)n(C)c3ccccc23)c1	-2%	15µM*	7.3µM*	?	-76*!
